Shown are actives, neighbours in structure and some others; about 11% of the full set was active somewhere.
NS1 function inh: blocks influenza NS1 protein function; Potency, µM (highest dose often 46.1 µM); 270,000 tested, 0.4% active; AID 2326; calls by dose curve; further: actives are rising curves; nearly all actives have a fitted effect of over 50% in size
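Compounds were scored for reversing the slow growth caused by influenza A NS1 in S. cerevisiae, measured by optical density at 600 nm. Assay medium contained 2% galactose at pH 6.0; NS1-free yeast of the same strain were the positive control.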
HCV inh: blocks hepatitis C virus | AID 651820 | Potency, µM (series often up to 41.8 µM), actives largely listed as inhibitors | 340,000 tested, 3.4% active | Huh7.5.1 HCVcc-Cre infection, luciferase reporter, 44 h
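HCVcc-Cre virus at an moi near 0.5 was added right after compound to cells cultured 4 h from seeding (1,000 cells/well). Luciferase activity was determined 44 h later, 15 min after substrate addition at RT.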
Vaccinia mCherry: vaccinia inhibition (mCherry reporter) | Vaccinia virus mCherry reporter infection, fluorescence | Potency, µM (top dose mostly 36.5 µM), hits mostly inhibitors | 310,000 tested, 0.63% active | AID 720579; calls by dose curve; tested in A549 cells; further: nearly all actives have a fitted effect of over 35% in size
Pf growth 96h: inhibits malaria parasite growth, 96 h | P. falciparum luciferase reporter growth, 96 h | 320,000 tested, 6.9% active | AID 504834 | Potency, µM (top dose mostly 28.7 µM), usual class: inhibitors
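Readout is luminescence from an integrated firefly luciferase in P. falciparum. Red cells, 2% hematocrit and 0.05% parasitemia final, were cultured with compound through two parasite generations (96 hours) at 37 C, 5% CO2.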
Vaccinia Venus: vaccinia inhibition (Venus reporter) | Vaccinia virus Venus reporter expression, fluorescence | Potency, µM (top dose mostly 36.5 µM), most hits filed as inhibitors | 330,000 tested, 0.46% active; calls by dose curve; tested in A549 cells; further: nearly all actives have a fitted effect of over 30% in size
Pf growth 48h: inhibits P. falciparum growth in the first generation, 48 h | P. falciparum luciferase growth in erythrocytes, 48 h | Potency, µM (top dose mostly 28.7 µM), usual class: inhibitors | 310,000 tested, 5.9% active | AID 504832
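Luciferase-expressing parasites in RBCs, 2% Hct / 0.1% parasitemia final; RPMI 1640 + 0.5% Albumax; 37 C, 5% CO2, one generation; luminescence read-out, lower signal = inhibition.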
HCV confirm: HCV inhibition, cherry-pick confirmation; shares compounds with HCV inh; HCVcc-Cre infectious virus cell assay, luciferase, inhibition; Potency, µM (titrated, usually from 41.8 µM), actives largely listed as inhibitors; 640 tested, 78% active; AID 720575; further: nearly all actives have a fitted effect of over 80% in size
HCV cytotox: toxic to HCV host cells, flagging false HCV inhibitors | 640 tested, 22% active | HCV host cell line cytotoxicity counterscreen | Potency, µM (top dose mostly 41.8 µM), hits mostly inhibitors | shares compounds with HCV inh | AID 720576;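 further: 44 h compound exposure; nearly all actives have a fitted effect of over 55% in size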
Large screens that a line does not name were inactive (follow-up assays come after a bar, where shown). Unless noted, the call rests on the fitted dose curve; in most records, active means well fitted curve in the direction sought with a large enough effect; inconclusive means small, poorly fitted or top-dose-only effect, or another doubt; inactive means no such curve, though single readings can be large; an effect the other way counts as inactive or inconclusive.

CCCCCNC(=O)CCCCn1c(=O)[nH]c2cc(OCC)c(OCC)cc2c1=O	none
O=C1/C(=C/c2cccnc2)Oc2cc(OS(=O)(=O)c3ccc(F)cc3)ccc21	HCV inh 4.47µM, Pf growth 96h inconclusive (no result: Vaccinia mCherry, Vaccinia Venus, Pf growth 48h) | HCV confirm 25µM | HCV cytotox inactive
CCN(C(=O)COC(=O)c1cc([N+](=O)[O-])ccc1N1CCCCC1)C1CCS(=O)(=O)C1 (configuration not stated)	none
C=C(c1ccccc1Cl)[n+]1ccccc1	HCV inh 4.47µM, Pf growth 96h 1.65µM, Vaccinia Venus inconclusive, Pf growth 48h 2.94µM | HCV confirm 7.05µM | HCV cytotox 25µM
O=S(=O)(c1ccccc1)n1nc(-c2ccc(Cl)cc2)nc1NCc1ccccc1	none (no result: NS1 function inh, HCV inh, Pf growth 96h, Pf growth 48h)
